Assay in all cases: NCI-60 one-dose screen, 48 h (100 = growth as untreated, 0 = no growth, -100 = all killed)
One assay relates to HCT-15 colon. Conditions: 10 µM unless noted.
The next assay has as its system HT29 colon. Conditions: 10 µM unless noted.
In a further assay the test system is SNB-75 CNS. Conditions: 10 µM unless noted.
Another assay has as its system SNB-19 CNS. Conditions: 10 µM unless noted.
Another assay has as its system U251 CNS. To be noted: 10 µM unless noted.
In another assay the test system is PC-3 prostate. Conditions: 10 µM unless noted.
A further assay concerns SK-MEL-5 melanoma. To be noted: 10 µM unless noted.
Another assay concerns UACC-62 melanoma. To be noted: 10 µM unless noted.
The test system of the next assay is LOX IMVI melanoma. Conditions: 10 µM unless noted.
For a further assay, the system named is SK-MEL-28 melanoma. Conditions: 10 µM unless noted.
The subject of a further assay is SK-MEL-2 melanoma. Conditions: 10 µM.
A further assay concerns EKVX NSCLC. Conditions: 10 µM unless noted.
Another assay has as its system SN12C renal. Conditions: 10 µM unless noted.
A further assay relates to UO-31 renal. Conditions: 10 µM unless noted.
The subject of the next assay is TK-10 renal. Conditions: 10 µM unless noted.
The next assay concerns ACHN renal. Conditions: 10 µM unless noted.
In a further assay the test system is A498 renal. To be noted: 10 µM unless noted.
Another assay has as its system CCRF-CEM leukemia. To be noted: 10 µM unless noted.
In another assay the test system is MOLT-4 leukemia. Conditions: 10 µM unless noted.

This is part of a sample that, as a whole, favours compounds with a hit. Of some 83,000 tested, about 20% had one in any assay.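 Testing used 96-well plates and a 48-hour single-concentration exposure. Example: -40 means 40% of the starting cells died.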 Unmarked numbers belong to inactive results. Active and inactive are the calls of the source. How the source made its calls: active means growth percent below 10; inactive means the rest.

Regarding `C[C@@H](C[C@H](CCO)c1cc(C(F)(F)F)cc(C(F)(F)F)c1)c1ccc2ccccc2c1`, the growth with HCT-15 colon is 76.7%; in the assay with HT29 colon it was 71.2%; with SNB-75 CNS, 88.5%; with SNB-19 CNS, 107%; in the assay with U251 CNS, 91.5%; with PC-3 prostate it was 83%. Also, the growth in the assay with SK-MEL-5 melanoma is 105%; in the assay on UACC-62 melanoma, 90.4%; in the assay on LOX IMVI melanoma it was 87.3%; in the assay on SK-MEL-28 melanoma, 86.7%; in the assay on SK-MEL-2 melanoma it was 82.2%; with EKVX NSCLC, 81.3%. Further, the growth in the assay on SN12C renal was 96.4%; in the assay on UO-31 renal it was 79%; with TK-10 renal, 95%; in the assay with ACHN renal, 98.7%; with A498 renal, 120%; with CCRF-CEM leukemia, 84.2%. For the same compound, in the assay with MOLT-4 leukemia, the growth is 71%.
For the compound `COc1ccc2nc3cc(Cl)ccc3c(Nc3ccc(N(C)C)cc3)c2c1`, the growth with HCT-15 colon is 91.1%; in the assay on HT29 colon, 72.1%; with SNB-75 CNS, 111%; in the assay with SNB-19 CNS it was 101%; in the assay with U251 CNS, 93.5%; in the assay with PC-3 prostate, 85.4%. Moreover, the growth with SK-MEL-5 melanoma is 100%; in the assay with UACC-62 melanoma it was 98.1%; with LOX IMVI melanoma, 88.8%; in the assay with SK-MEL-28 melanoma, 112%; with SK-MEL-2 melanoma, 96.8%; in the assay with EKVX NSCLC it was 92.9%. The growth is 91.1% with SN12C renal; 84% in the assay on UO-31 renal; 128% with TK-10 renal; 100% with ACHN renal; 94.6% in the assay on A498 renal; 57.5% with CCRF-CEM leukemia. Further, the growth in the assay on MOLT-4 leukemia was 0.475% (active).
On to `Cc1cc(N(CCNc2ccnc3cc(Cl)ccc23)Cc2ccc3c(c2)OCO3)nc(N2CCN(C)CC2)n1`, for which the growth in the assay on HCT-15 colon was 0.627% (active); with HT29 colon, 0.16% (active); in the assay with SNB-75 CNS it was 32.4%; in the assay with SNB-19 CNS, 29.4%; in the assay with U251 CNS, -22.1% (active); in the assay with PC-3 prostate it was 48.2%. Moreover, the growth with SK-MEL-5 melanoma is -96.1% (active); in the assay with UACC-62 melanoma it was 33.7%; in the assay with LOX IMVI melanoma, -71.8% (active); in the assay on SK-MEL-28 melanoma, -65.7% (active); in the assay with SK-MEL-2 melanoma it was -57.5% (active); with EKVX NSCLC it was 73.4%. For the same compound, the growth is 60.7% in the assay on SN12C renal; 2.58% (active) in the assay with UO-31 renal; -24.9% (active) in the assay on TK-10 renal; -20.6% (active) with ACHN renal; 42.6% with A498 renal; -11.8% (active) with CCRF-CEM leukemia. Besides, the growth with MOLT-4 leukemia was 0.0794% (active).
`CCN1/C(=C/C=C/c2n(-c3ccccc3)c3ccc(-c4nc5ccccc5s4)cc3[n+]2CC)N(c2ccccc2)c2ccc(-c3nc4ccccc4s3)cc21`: the growth in the assay on HCT-15 colon is 14.9%; with HT29 colon, 10.8%; in the assay with SNB-75 CNS it was 18.6%; in the assay with SNB-19 CNS, 24.7%; in the assay with U251 CNS it was 4.79% (active); in the assay with PC-3 prostate it was 16.2%. The growth in the assay with SK-MEL-5 melanoma was -59.2% (active); with UACC-62 melanoma, 30.5%; in the assay with LOX IMVI melanoma, 1.77% (active); in the assay with SK-MEL-28 melanoma it was -8.49% (active); with SK-MEL-2 melanoma, -23.5% (active); with EKVX NSCLC it was 9.19% (active). Also, the growth in the assay on SN12C renal is -2.95% (active); with UO-31 renal, -7.26% (active); with TK-10 renal, -2.12% (active); in the assay on ACHN renal it was -3.27% (active); in the assay on A498 renal, -12.7% (active); with CCRF-CEM leukemia, 24.5%. In the assay on MOLT-4 leukemia, the growth was 16.5%.
Consider `CC1CCC(n2cnc3c(Cl)ncnc32)O1` (configuration not stated), for which the growth in the assay on HCT-15 colon was 103%; in the assay with HT29 colon it was 110%; in the assay with SNB-75 CNS it was 91.9%; in the assay on SNB-19 CNS it was 82.3%; with U251 CNS it was 102%; in the assay with PC-3 prostate, 89.6%. Moreover, the growth with SK-MEL-5 melanoma is 91%; in the assay with UACC-62 melanoma, 104%; with LOX IMVI melanoma it was 87.1%; in the assay on SK-MEL-28 melanoma it was 109%; with SK-MEL-2 melanoma, 109%; in the assay on EKVX NSCLC it was 94.5%. Moreover, the growth in the assay with SN12C renal is 110%; in the assay on UO-31 renal, 96.4%; with TK-10 renal, 88%; with ACHN renal, 104%; in the assay with A498 renal, 124%; in the assay with CCRF-CEM leukemia, 85.8%. Moreover, in the assay with MOLT-4 leukemia, the growth was 113%.
In the case of `Nc1cc2c(cc1Br)-c1c(C(=O)O)cccc1C2O` (configuration not stated), the growth in the assay on HCT-15 colon is 108%; with HT29 colon, 106%; with SNB-75 CNS, 90.2%; in the assay on SNB-19 CNS, 99.5%; in the assay on U251 CNS it was 97.4%; with PC-3 prostate it was 82.2%. Moreover, the growth in the assay on SK-MEL-5 melanoma is 99.9%; in the assay with UACC-62 melanoma, 90.9%; in the assay with LOX IMVI melanoma, 95.8%; in the assay on SK-MEL-28 melanoma it was 102%; with SK-MEL-2 melanoma, 131%; in the assay with EKVX NSCLC it was 88.3%. The growth in the assay with SN12C renal was 109%; in the assay with UO-31 renal, 102%; in the assay on TK-10 renal it was 117%; in the assay with ACHN renal it was 108%; with A498 renal, 129%; with CCRF-CEM leukemia, 124%. In the assay with MOLT-4 leukemia, the growth is 115%.
Regarding `O=C(Nc1ccc(C2=NCCCN2)cc1)c1ccc(C(=O)Nc2ccc(C3=NCCCN3)cc2)nc1`, the growth in the assay on HCT-15 colon is 108%; in the assay with HT29 colon, 109%; in the assay on SNB-75 CNS, 87%; in the assay with SNB-19 CNS, 96.8%; with U251 CNS, 105%; in the assay on PC-3 prostate, 106%. The growth in the assay with SK-MEL-5 melanoma was 99.3%; in the assay with UACC-62 melanoma, 99.5%; with LOX IMVI melanoma, 105%; with SK-MEL-28 melanoma, 120%; in the assay on SK-MEL-2 melanoma, 109%; in the assay with EKVX NSCLC, 96%. The growth in the assay on SN12C renal is 99.8%; in the assay on UO-31 renal it was 82.6%; in the assay with TK-10 renal, 122%; with ACHN renal, 107%; with A498 renal, 127%; with CCRF-CEM leukemia it was 107%. In the assay with MOLT-4 leukemia, the growth is 85.8%.
On to `CN1CCN(Cc2ccc(NC(=O)c3[nH]ncc3Nc3ncnc4sc5c(c34)CCCC5)cc2)CC1`, for which the growth with HCT-15 colon was -69.3% (active); in the assay with HT29 colon, -36.9% (active); in the assay on SNB-75 CNS, -94.2% (active); in the assay on SNB-19 CNS, -88.8% (active); in the assay with U251 CNS, -84.2% (active); with PC-3 prostate, -77.8% (active). Moreover, the growth is -99.9% (active) with SK-MEL-5 melanoma; 4.67% (active) in the assay on UACC-62 melanoma; -91.7% (active) in the assay on LOX IMVI melanoma; -78.9% (active) in the assay with SK-MEL-28 melanoma; -53.7% (active) in the assay with SK-MEL-2 melanoma; -71.2% (active) with EKVX NSCLC. Further, the growth was -44.2% (active) in the assay with SN12C renal; -82.9% (active) in the assay on UO-31 renal; -96.6% (active) with TK-10 renal; -100% (active) in the assay on ACHN renal; -60.5% (active) with A498 renal; -16.2% (active) in the assay on CCRF-CEM leukemia. In the assay with MOLT-4 leukemia, the growth is -62.5% (active).
